This note sets out measurements from the supplement of paper PMC9262897, “Low-cost anti-mycobacterial drug discovery using engineered E. coli” (Nature Communications, 2022).

The assay deals with E. coli TESEC Mtb Alr. The experiment in a line: growth (OD600 after 10 h); higher = more growth (less inhibition). The following applies: compound 0.1 mM. As for the experimental part:
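TESEC Mtb Alr E. coli, or the Alr+ wild-type control, in 384-well plates with Prestwick library compounds at 0.1 mM and 1% DMSO, across arabinose induction levels of 1E3 to 1E7 nM. Growth is read as OD600 after 10 h at 37 °C in triplicate biological replicates.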

The mark [1] stands for this setting: arabinose 1000 nM, raw OD600 reference: median of DMSO wells 0.294, cell-free background 0.041.
[2] abbreviates: arabinose 10000 nM, raw OD600 reference: median of DMSO wells 0.264, cell-free background 0.041.
Where [3] appears, read: arabinose 100000 nM, raw OD600 reference: median of DMSO wells 0.201, cell-free background 0.041.
[4] abbreviates: arabinose 1000000 nM, raw OD600 reference: median of DMSO wells 0.193, cell-free background 0.041.
[5] abbreviates: arabinose 10000000 nM, raw OD600 reference: median of DMSO wells 0.146, cell-free background 0.041.

Where a name gives a salt, the structure may show the parent alone. ± gives the standard deviation of the averaged measurements.

On to `CN(C)CCC(c1ccc(Br)cc1)c1ccccn1` (stereo not given) [Brompheniramine maleate], for which the growth is, setting by setting: under setting [1], 0.293 ± 0.0063; under setting [2], 0.264 ± 0.0057; under setting [3], 0.209 ± 0.037; under setting [4], 0.162 ± 0.0032; under setting [5], 0.15 ± 0.008.

With `Nc1ccc(S(=O)(=O)Nc2ccnn2-c2ccccc2)cc1` [Sulfaphenazole], the growth is, setting by setting: under setting [1], 0.236 ± 0.0082; under setting [2], 0.1522 ± 0.0011; under setting [3], 0.197 ± 0.031; under setting [4], 0.0993 ± 0.0064; under setting [5], 0.149 ± 0.0051.

As for `COc1cc([S+](C)[O-])ccc1-c1nc2cccnc2[nH]1` (stereo not given) [Sulmazole], the growth under setting [1] was determined as 0.282 ± 0.023; the growth under setting [2] came out at 0.264 ± 0.0096; the growth under setting [3] was 0.161 ± 0.027; the growth under setting [4] worked out at 0.2 ± 0.0059; the growth under setting [5] was 0.1223 ± 0.00055.

`CC(=O)OCC(=O)[C@@]1(OC(C)=O)[C@@H](C)C[C@H]2[C@@H]3C[C@H](F)C4=CC(=O)C=C[C@]4(C)[C@@]3(F)[C@@H](O)C[C@@]21C` [Diflorasone Diacetate]: the growth runs as follows: under setting [1], 0.178 ± 0.0085; under setting [2], 0.162 ± 0.0026; under setting [3], 0.194 ± 0.014; under setting [4], 0.112 ± 0.0026; under setting [5], 0.17 ± 0.0046.

`Nc1nc2ccc(OC(F)(F)F)cc2s1` [Riluzole hydrochloride] came in with a growth under setting [1] of 0.188 ± 0.0051; a growth under setting [2] of 0.255 ± 0.0058; a growth under setting [3] of 0.212 ± 0.007; a growth under setting [4] of 0.262 ± 0.016; a growth under setting [5] of 0.194 ± 0.0031.

For `Cc1cn([C@H]2C=C[C@@H](CO)O2)c(=O)[nH]c1=O` [Stavudine], the growth reads like this: under setting [1], 0.285 ± 0.023; under setting [2], 0.158 ± 0.017; under setting [3], 0.121 ± 0.0031; under setting [4], 0.119 ± 0.0013; under setting [5], 0.181 ± 0.0073.

With `C=C1c2cccc(O)c2C(O)=C2C(=O)[C@]3(O)C(O)=C(C(N)=O)C(=O)[C@@H](N(C)C)[C@@H]3[C@@H](O)[C@H]12` [Methacycline hydrochloride], the growth is, setting by setting: under setting [1], 0.0453 ± 0.00098; under setting [2], 0.0468 ± 0.0019; under setting [3], 0.0492 ± 0.0052; under setting [4], 0.0489 ± 0.0047; under setting [5], 0.0481 ± 0.0026.

`OCCN1CCN(CCCN2c3ccccc3Sc3ccc(Cl)cc32)CC1` [Perphenazine] gave a growth under setting [1] of 0.0411 ± 0.00082; a growth under setting [2] of 0.0422 ± 0.00061; a growth under setting [3] of 0.0431 ± 0.0021; a growth under setting [4] of 0.04167 ± 0.00035; a growth under setting [5] of 0.0462 ± 0.00053.
